Source: PubChem BioAssay AID504647 (National Center for Advancing Translational Sciences (NCATS), 2011)
The other results are listed elsewhere or left out. Active and inactive are the calls of the source. The rule behind the calls is not given here.

assay: Assay for Inhibitors of Influenza NS1 Protein Function: Influenza virus replication assay in MDCK cells infected with virus A/PR/8/34; settings: MDCK infected influenza A/PR/8/34, virus titer TCID50, at 5 µM; viability: measured here: MDCK cell viability, stronger effect = higher value; virus titer (log TCID50): stronger effect = lower value
Text: NIH Chemical Genomics Center [NCGC]
NIH Molecular Libraries Probe Centers Network [MLPCN]
Assay Submitter (PI): Daniel Engel
Influenza is a world-wide public health problem and emerging forms of the virus have the potential to cause a pandemic of equal or greater magnitude to the outbreaks recorded in 1918, 1957 or 1968. Vaccine development is proceeding and there also exist two classes of anti-influenza compounds. However these therapeutic modalities are neither fully effective nor widely enough available to fulfill global needs. In addition their potential usefulness against newly emergent strains is not known. Efforts are needed to develop novel agents against influenza virus, including broad-spectrum agents. Identification of small molecules that inhibit NS1 function either directly or by interfering with specific cellular pathways may be a key to increasing our defense against the virus.
We have miniaturized and optimized a cell based assay in which NS1 from influenza A is expressed in the budding yeast S. cerevisiae. NS1 is a multi-functional protein that counters the host innate immune response and facilitates viral versus cellular gene expression. Expression of NS1 causes a pronounced slow growth phenotype in yeast due to its intrinsic molecular activities. Small molecules that suppress the slow growth phenotype can be identified by a straightforward growth recovery assay using optical density (OD) as the measurement. The same yeast strain not expressing NS1 was used as positive control in the yeast growth recovery assay. The present experiment attempted to confirm the activity of compounds observed in the primary screen.
This assay confirms the activity of compounds from the primary screen by measuring their affect on viral replication.
Protocol details are given in Basu et al. J. Vir. 83(4):1881-1891 2009. […] All media and sera were from Invitrogen. […] Confluent cell monolayers were infected at a multiplicity of infection (MOI) of 0.1 for 48 h in the presence or absence of 5uM compound. Compounds were added at the beginning of infection and were present throughout the infection. After 48 h virus titers were determined by standard TCID50 analysis.

| SMILES | virus titer (log TCID50) | viability [%] |
| --- | --- | --- |
| O=c1cc(O)nc(SCc2ccccc2Cl)[nH]1 | 7.66 log10 TCID50 (inactive) | 104 |
| O=C1c2cccc(OCC(=O)N3N=C(c4cccs4)CC3c3ccc(F)cc3)c2CCN1Cc1ccccc1 (stereo not given) | 8.5 log10 TCID50 (inactive) | 91 |
| Cc1ccc(Cn2c(C)nc3c(c2=O)c2nc4ccccc4nc2n3Cc2ccco2)cc1 | 7.5 log10 TCID50 (active) | 101 |
| Cc1cc(C)c2cc(CN(Cc3nnnn3Cc3ccc(F)cc3)C3CCCC3)c(=O)[nH]c2c1 | 8.5 log10 TCID50 (inactive) | 103 |
| CCCc1cc(=O)[nH]c(SCC(=O)c2cc(C)n(CCC)c2C)n1 | 7.5 log10 TCID50 (active) | 95.4 |
